# Sampled rows, rich in hits. Any-hit rate of the full collection: about 4.1%.
# DAX1 inh-1: inhibitors of human orphan nuclear receptor DAX1 (NR0B1); P51843; 340,000 compounds, 0.99% hits; inhibition, % at 6.75 µM; AID 504766; HEK293 Gal4-DAX1 luciferase reporter, luminescence;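 active means inhibition above the mean over all tested compounds plus 3 SD, cut at about 4.2% in these data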;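 further: inhibition shows as a rise in luminescence from relieved DAX1 repression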
# Target sequence (P51843 207-470 limits assumed): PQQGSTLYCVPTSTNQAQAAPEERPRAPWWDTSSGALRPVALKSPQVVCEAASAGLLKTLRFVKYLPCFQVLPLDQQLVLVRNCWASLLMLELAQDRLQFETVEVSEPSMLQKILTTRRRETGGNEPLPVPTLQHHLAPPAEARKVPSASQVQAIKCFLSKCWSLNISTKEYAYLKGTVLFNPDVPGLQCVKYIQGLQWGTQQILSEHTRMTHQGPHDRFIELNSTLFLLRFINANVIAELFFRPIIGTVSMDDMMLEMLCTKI
# ssDAF12 agonist: activates DAF-12 receptor from parasite S. stercoralis; activation, % at 6.8 µM; HEK293 ssDAF-12/GRIP1 lit1-tk-luc reporter, luminescence; % of 3 µM dafachronic acid response; AID 652126; 370,000 compounds, 1% hits;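 active means activation above the mean over all tested compounds plus 3 SD, cut at about 0.9% in these data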
# hgDAF12 agonist: activates the H. glycines DAF-12 receptor ligand-binding domain; AID 687014; activation, % at 6.8 µM; HEK293 GAL4-hgDAF12 UAS-luciferase reporter, agonist luminescence; normalized to butyrate control; 370,000 compounds, 1.8% hits;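 active means activation above a cutoff set at the mean of all screened compounds plus 3 SD, cut at about 10% in these data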
# hcDAF12 agonist: activates DAF-12 receptor from parasite H. contortus. 370,000 compounds, 1.4% hits. HEK293 hcDAF-12 lit1-tk-luc reporter, luminescence; 0% DMSO, 100% Δ7-dafachronic acid. activation, % at 6.8 µM;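 active means activation above the mean of all tested compounds plus 3 SD, cut at about 5.5% in these data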
# DAX1 inh-2: DAX1 (NR0B1) inhibition, primary screen; HEK293T StAR-luciferase reporter, SF-1/DAX-1 repression relief; inhibition, % at 6.8 µM; 370,000 compounds, 1.1% hits; AID 652010;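 active means inhibition above the mean over all tested compounds plus 3 SD, cut at about 3.6% in these data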;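 further: higher inhibition means more luminescence from relief of DAX-1 repression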
# Hits are given with their value; i = inactive; nt = no result given.
SMILES,DAX1 inh-1,ssDAF12 agonist,hgDAF12 agonist,hcDAF12 agonist,DAX1 inh-2
Fc1cccc(/C=N/Nc2ncnc3nc[nH]c23)c1,i,i,i,i,i
Cc1cc(OCC(=O)OCC(=O)NC2CCCCC2C)ccc1Cl (stereo unspecified),i,i,i,i,i
O=C(COc1ccc2ccccc2c1Br)NC(=S)Nc1cccc(CO)c1,i,i,10.9,i,i
O=C(N/N=C1\CCc2ccccc21)c1ccccc1O,i,i,i,6.1,4.4
Cn1nc(C(=O)Nc2ccc(S(=O)(=O)Nc3ncccn3)cc2)ccc1=O,5.1,i,i,i,i
COc1ccc(OC)c(NC(=O)C2(C)CCN2Cc2ccc(OC)c3ccccc23)c1 (stereo unspecified),nt,i,i,i,i
CC[C@H]1CCCCc2ccccc2[C@@H](C(=O)C[C@@H](O)CC(C)=O)OC1=O,i,i,i,i,4.0
CCOC(=O)N1CCC(Nc2nc3ccccc3nc2NS(=O)(=O)c2ccc(Cl)cc2)CC1,i,i,i,8.2,i
N#Cc1ccccc1NC(=O)CN1C(=O)NC2(CCCC2)C1=O,4.7,i,i,i,i
Cc1cccc(NC(=O)CCc2c(C)nn(-c3ccc(N4CCCCC4)nn3)c2C)c1,i,i,i,i,3.8
CC(=O)CC[C@@H]1CC[C@]2(CCCN(C(=O)c3ccc4ccccc4n3)C2)O1,nt,i,i,i,i
C=CC[C@]12C[C@@]3(O[C@H](c4ccccn4)N=C3C[C@H](c3ccc(OC)cc3)[C@H]1C)N(C1CCN(Cc3ccccc3)CC1)C2=O,nt,i,i,i,i
COc1cc(NC(=O)[C@@H](NC(=O)c2ccco2)C(C)C)c(OC)cc1NC(=O)c1ccccc1,i,i,i,i,i
Cn1c(=O)cc(NCc2ccccc2)[nH]c1=O,i,i,i,i,i
COc1cccc(C(=O)O/N=C(\N)c2ccncc2)c1OC,i,i,i,i,i
CC(C)(C)NC(=O)C1(C)CCC(=O)N1CC(F)(F)F (stereo unspecified),nt,i,i,i,i
Cc1ccc(N(Cc2ccccc2)C(=O)c2ccc(F)c(S(=O)(=O)N3CCOCC3)c2)cc1,i,i,i,i,i
COc1cc(C(c2c(C(=O)O)[nH]c3ccccc23)c2c(C(=O)O)[nH]c3ccccc23)ccc1OCc1ccccc1,i,i,i,5.9,i
Cn1c(=NC(=O)c2ccc(S(=O)(=O)N3CCCc4ccccc43)cc2)sc2cc(S(C)(=O)=O)ccc21,i,i,i,i,i
Cc1cnc(C(=O)Nc2ccc(F)cc2)cn1,i,i,i,i,i
CN1CCCCC(NC(=O)c2ccc3ccccc3c2)C1=O (stereo unspecified),nt,i,10.6,i,i
CC(NC(=O)Cc1ccccc1)c1cc2c(cc1Br)OCCCO2 (stereo unspecified),i,i,i,i,i
O=C(O)CC(NNC(=O)c1ccccc1)C(=O)Nc1ccc([N+](=O)[O-])cc1 (stereo unspecified),8.4,i,i,i,i
O=C(CNc1cccc2ccccc12)N/N=C/c1ccc(C(=O)O)cc1,i,1.0,i,i,i
O=c1cc(-c2ccccc2)c2c([nH]1)CCCC2,i,i,i,5.7,i
SMILES,DAX1 inh-1,ssDAF12 agonist,hgDAF12 agonist,hcDAF12 agonist,DAX1 inh-2
CCCCOc1ccc(-n2nc(C)cc2C)nn1,4.7,i,i,i,i
COc1cccc(-c2nnc(SCC(=O)Nc3ccc(OCc4ccccc4)cc3)n2Cc2ccco2)c1,nt,i,i,i,i
COc1ccc(-c2cc(C(=O)Nc3ccc(C(N)=O)cc3)c3ccccc3n2)cc1,i,i,11,i,i
C[C@H]1[C@@H](NC(=O)C2CCC2)CC[C@@]23CCCN2C(=O)CCC[C@@H]13,nt,i,i,i,nt
CCCc1nnc(NC(=O)c2cccc(OC)c2)s1,i,i,13,i,4.0
Cc1cc2nc(CSc3ccc(Cl)cc3)cc(=O)n2[nH]1,11.0,i,i,i,i
Cc1ccc([N+](=O)[O-])c2c1C(N1CCCCC1)C(C)(C)O2 (stereo unspecified),i,i,i,i,i
COc1ccc2cc(C(=O)NC3CCCCC3)c(=O)oc2c1,i,i,i,i,i
O=C(N/N=C\c1cc2c(cc1Cl)OCO2)c1cccs1,i,i,13,i,i
COc1ccc2c(c1)CCC1C2=NN(/C(C)=C\C(C)=O)C1c1ccc(F)cc1 (stereo unspecified),i,i,i,6.0,i
